“And” between values parts separate entries of the source, which are not always exact repeats. Equal values may be shown once.
tested on: HepG2; assay: GSK_TCMDC: Percent inhibition of human HepG2 cell line. Test compounds present at 10uM.; type: functional

| SMILES | Inhibition |
| --- | --- |
| COc1ccc(CNC(=O)C2Cc3ccccc3CN2Cc2ccc3ccccc3c2)cc1 (centres undefined) | 15% |
| N#Cc1ccc(N/C(=N\c2ccc(-c3ccccc3)cc2)NCc2cccnc2)c(O)c1 | 2% |
| O=C(/C=C/c1ccccc1Cl)Nc1ccc(Br)c(OCCN2CCN(CCN3CCCC3)CC2)c1.O=C(O)C(=O)O | 26% |
| COc1ccc2ncc(F)c(CCN3CC(O)C(CNCc4nc5c(cc4Cl)OCC(=O)N5)C3)c2n1.Cl (centres undefined) | 12% and 13% and 5% |
| CCOC(=O)c1ccc(NC(=O)Nc2cccc(-c3cccc(-c4nc5ccccc5[nH]4)c3)c2)cc1 | 76% |
| CN(C)CC1CCCN1Cc1ccccc1-c1cnn(C)c(=O)c1Oc1cccc(C#N)c1.O=C(O)C(F)(F)F (centres undefined) | 26% |
| Cc1ccc(C(C)C)c(Oc2ccc3nc(N)nc(N)c3c2)c1 | 61% |
| O=C(Nc1ccc(-c2ccc(CN3CCNCC3)cc2)cc1)c1cccc(Cl)c1.O=C(O)C(F)(F)F | 58% |
| COCCNCc1ccc(-c2ccc(CNc3ccc4ncccc4c3)cc2)cc1.O=C(O)C(F)(F)F | 41% |
| O=[N+]([O-])c1ccc(/C=N/O)nc1 | 80% |
| CN1CCN(CC(=O)Nc2ccc(-c3cccc(-c4nc5cc(C(F)(F)F)ccc5[nH]4)c3)cc2)CC1 | 45% |
| CC(=O)Nc1ccc(OCCCN(Cc2ccccc2C(F)(F)F)c2ccc(C(F)(F)F)c(C#N)c2)c(Cl)c1 | 5% |
| CC(=O)N1CCN(c2ccc(NC(=O)c3oc(-c4ccccc4)nc3C(F)(F)F)cn2)CC1 | 0% |
| CCOC(=O)c1sc(C(C)Nc2ccccc2)nc1-c1ccccc1 (centres undefined) | 0% |

Source: ChEMBL document CHEMBL1157539, “Thousands of chemical starting points for antimalarial lead identification” (Nature, 2010)
